In PubChem BioAssay (NCI) one finds growth data, which are given here for 8 compounds.

Each structure is given as a SMILES string. About 83,000 compounds went through this panel and 20% of them were active in at least one assay; those are over-represented in the sample as a whole.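 Assay: single dose, 48 h. Readout: percent growth (0 = no net growth; negative = cell death). Active: <10.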 A number with no mark means an inactive call. Active and inactive are the calls of the source.

Among the test systems are SR leukemia; RPMI-8226 leukemia; OVCAR-8 ovarian; OVCAR-5 ovarian; OVCAR-4 ovarian; SK-OV-3 ovarian; IGROV1 ovarian; OVCAR-3 ovarian; HS 578T breast; NCI/ADR-RES ovarian; T-47D breast; BT-549 breast; MDA-MB-435 melanoma; SW-620 colon; MCF7 breast; HCT-116 colon; HCC-2998 colon; KM12 colon.
Holding throughout (assay): NCI-60 one-dose screen, 48 h (100 = growth as untreated, 0 = no growth, -100 = all killed)
Conditions in all cases: 10 µM unless noted

As for `Cc1ncc(C(=O)Nc2ccc(CN3CCN(C)CC3)c(C(F)(F)F)c2)cc1C#Cc1cnc(N)c2cnccc12`, the growth was -17.8% (active) in the assay on SR leukemia; 39.2% with RPMI-8226 leukemia; 15.4% with OVCAR-8 ovarian; 12.5% in the assay with OVCAR-5 ovarian; 40.7% in the assay on OVCAR-4 ovarian; -30.9% (active) with SK-OV-3 ovarian. Further, the growth is -31.3% (active) with IGROV1 ovarian; 31.2% in the assay on OVCAR-3 ovarian; -16.6% (active) in the assay with HS 578T breast; 55.3% in the assay on NCI/ADR-RES ovarian; 8.63% (active) in the assay with T-47D breast; 14.6% with BT-549 breast. For the same compound, the growth was 6.4% (active) in the assay on MDA-MB-435 melanoma; -55.3% (active) in the assay on SW-620 colon; -73.7% (active) in the assay on MCF7 breast; -86.1% (active) with HCT-116 colon; -1.5% (active) in the assay with HCC-2998 colon; 9.54% (active) with KM12 colon.

In the case of `COc1ccc2c(c1)c(-c1nonc1-c1cn(C)c3ccc(OC)cc13)cn2C`, the growth in the assay with SR leukemia is 16.5%; in the assay with RPMI-8226 leukemia, 39.9%; in the assay with OVCAR-8 ovarian it was 52.9%; in the assay with OVCAR-5 ovarian, 56.2%; in the assay with OVCAR-4 ovarian it was 62%; with SK-OV-3 ovarian, 48.2%. Further, the growth is 46.5% in the assay on IGROV1 ovarian; 11.4% with OVCAR-3 ovarian; 34.4% in the assay on HS 578T breast; 22.3% in the assay on NCI/ADR-RES ovarian; 38.6% with T-47D breast; 45.7% in the assay with BT-549 breast. Further, the growth was -25.4% (active) with MDA-MB-435 melanoma; 16.3% with SW-620 colon; 20.7% in the assay with MCF7 breast; 19.2% in the assay with HCT-116 colon; 65.7% in the assay on HCC-2998 colon; 25.8% in the assay on KM12 colon.

As for `CC(C)[C@@]12C[C@@H](OC(=O)COC(=O)c3ccccc3)[C@@](C)(O1)[C@@H]1CC[C@@H](C)[C@H]1[C@@H]2OC(=O)/C=C/c1ccccc1`, the growth in the assay on SR leukemia was 78.6%; in the assay on RPMI-8226 leukemia it was 85.3%; in the assay on OVCAR-8 ovarian, 31.7%; in the assay with OVCAR-5 ovarian, 95.7%; in the assay with OVCAR-4 ovarian, 87.2%; with SK-OV-3 ovarian it was 88.1%. For the same compound, the growth in the assay on IGROV1 ovarian is 114%; in the assay with OVCAR-3 ovarian it was 94.8%; in the assay with HS 578T breast, -14.4% (active); in the assay with NCI/ADR-RES ovarian, 25.2%; in the assay with T-47D breast, 60.1%; in the assay on BT-549 breast, 22.9%. Besides, the growth with MDA-MB-435 melanoma was 99.8%; in the assay on SW-620 colon it was 100%; in the assay on MCF7 breast it was 81.9%; with HCT-116 colon it was 83.6%; with HCC-2998 colon, 97.2%; with KM12 colon, 94.9%.

Take `Cc1ccc2nc(Cl)c(Cn3nnnc3SCc3ccccc3)cc2c1`: the growth in the assay on SR leukemia was 80%; in the assay on RPMI-8226 leukemia, 93.1%; in the assay with OVCAR-8 ovarian, 97.3%; in the assay with OVCAR-5 ovarian it was 94.3%; in the assay with OVCAR-4 ovarian, 86.9%; in the assay with SK-OV-3 ovarian, 97.7%. Moreover, the growth was 95.4% in the assay on IGROV1 ovarian; 105% in the assay on OVCAR-3 ovarian; 83.1% in the assay on HS 578T breast; 86.1% in the assay with NCI/ADR-RES ovarian; 84.6% in the assay with T-47D breast; 92.3% with BT-549 breast. Besides, the growth was 103% in the assay on MDA-MB-435 melanoma; 96.1% with SW-620 colon; 87.9% in the assay on MCF7 breast; 89.5% in the assay on HCT-116 colon; 111% with HCC-2998 colon; 101% in the assay on KM12 colon.

In the case of `CCOC(=O)c1n[nH]n2c1nc(=O)c1cnn(C)c12`, the growth with SR leukemia was 85.3%; in the assay with RPMI-8226 leukemia, 101%; with OVCAR-8 ovarian, 102%; in the assay with OVCAR-5 ovarian, 112%; in the assay with OVCAR-4 ovarian it was 102%; with SK-OV-3 ovarian, 101%. For the same compound, the growth was 108% in the assay on IGROV1 ovarian; 101% with OVCAR-3 ovarian; 105% in the assay on HS 578T breast; 103% in the assay on NCI/ADR-RES ovarian; 96.5% with T-47D breast; 133% in the assay on BT-549 breast. For the same compound, the growth with MDA-MB-435 melanoma was 105%; in the assay with SW-620 colon it was 108%; in the assay on MCF7 breast, 92.8%; in the assay with HCT-116 colon, 114%; in the assay with HCC-2998 colon, 100%; in the assay on KM12 colon, 95.7%.

`Cc1cc(F)ccc1S(=O)(=O)Nc1cc(-c2c(O)ccc3ccccc23)c(O)c2ccccc12`: the growth with SR leukemia is 18.8%; in the assay on RPMI-8226 leukemia, 11.6%; in the assay with OVCAR-8 ovarian it was 37.1%; in the assay with OVCAR-5 ovarian, 56.9%; in the assay with OVCAR-4 ovarian it was -8.24% (active); in the assay with SK-OV-3 ovarian it was 52.3%. Moreover, the growth was 27.6% in the assay with IGROV1 ovarian; 17.3% in the assay on OVCAR-3 ovarian; 42.3% in the assay on HS 578T breast; 31.3% in the assay on NCI/ADR-RES ovarian; 7.54% (active) in the assay on T-47D breast; 30.1% in the assay on BT-549 breast. The growth was 28% in the assay on MDA-MB-435 melanoma; 25.8% in the assay with SW-620 colon; 30.1% in the assay with MCF7 breast; 5.49% (active) with HCT-116 colon; -3.54% (active) with HCC-2998 colon; 3.55% (active) in the assay on KM12 colon.

Consider `Nc1nc(C(=O)N/N=C/c2ccc(N3CCOCC3)cc2)nn1-c1ccc(S(N)(=O)=O)cc1`, for which the growth with SR leukemia was 104%; in the assay on RPMI-8226 leukemia it was 102%; in the assay on OVCAR-8 ovarian it was 101%; in the assay with OVCAR-5 ovarian it was 114%; in the assay with OVCAR-4 ovarian it was 99.7%; with SK-OV-3 ovarian, 111%. Further, the growth in the assay on IGROV1 ovarian is 94%; with OVCAR-3 ovarian it was 104%; with HS 578T breast, 104%; in the assay with NCI/ADR-RES ovarian, 102%; with T-47D breast, 108%; with BT-549 breast, 116%. Besides, the growth was 104% in the assay on MDA-MB-435 melanoma; 99.9% in the assay with SW-620 colon; 103% in the assay with MCF7 breast; 101% in the assay with HCT-116 colon; 104% with HCC-2998 colon; 103% in the assay with KM12 colon.

Regarding `COc1ccccc1NC(=O)c1ccc(/C=C/C(=O)c2nccn2C)cc1`, the growth was -18.2% (active) in the assay on SR leukemia; -35% (active) in the assay on RPMI-8226 leukemia; 4.61% (active) in the assay with OVCAR-8 ovarian; -80.9% (active) with OVCAR-5 ovarian; -34.8% (active) in the assay on OVCAR-4 ovarian; 15.8% in the assay with SK-OV-3 ovarian. In addition, the growth is -56.5% (active) in the assay on IGROV1 ovarian; -90.9% (active) in the assay with OVCAR-3 ovarian; 35.5% in the assay with HS 578T breast; 5.75% (active) with NCI/ADR-RES ovarian; -15.8% (active) in the assay with T-47D breast; -63.5% (active) with BT-549 breast. Also, the growth is -75.7% (active) in the assay with MDA-MB-435 melanoma; -77.7% (active) in the assay on SW-620 colon; -45.6% (active) in the assay on MCF7 breast; -84.9% (active) in the assay with HCT-116 colon; -85.9% (active) with HCC-2998 colon; -73.9% (active) in the assay with KM12 colon.
